Activity calls are given as the source filed them.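 How the source made its calls, unless noted: active means inhibition above 20% together with a positive visual image hit; inconclusive means visual image hit but inhibition not above 20%; inactive means no visual image hit.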

A short description of one test: inhibitors of TNFa-induced NFkB p65 translocation, primary screen, imaging, HUVEC, MLSMR starter and 10KST1 sets (AID 438).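 Further: compound added about 3h40 before a 20 min TNFalpha stimulation.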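 On inhibition: signal is the nuclear over cytoplasmic p65 intensity ratio per well.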 The note with it: HUVEC TNFa-induced p65 nuclear translocation; cell count: measured here: nuclei count (cytotoxicity indicator), at 2.08 µM; inhibition: at 2 µM, stronger effect = higher value, 0% TNFa-plus-vehicle, 100% no-TNFa wells.
On to `Cc1ccc(NC(=O)c2cc(N3CCOCC3)nc3ccccc23)cc1`, for which the cell count was found to be 674 and the inhibition (commonly the relative decrease from the control value, in per cent) is -10.2% (inactive).

Take `COc1ccc(N(CC(=O)Nc2cc(C)ccc2C)S(=O)(=O)c2c(C)nn(C)c2C)cc1`: the cell count stood at 499 and the inhibition is -2.3% (inactive).

In the case of `Cc1nnc(NC(=O)CSc2cn(CCNC(=O)c3ccccc3)c3ccccc23)s1`, the cell count worked out at 651 and the inhibition was -9.6% (inactive).

Turning to `CC1(C)CC(=O)C(C(=O)CCCCC(=O)C2C(=O)CC(C)(C)CC2=O)C(=O)C1`, the cell count is 269 and the inhibition was 3.6% (inactive).

For the compound `O=C(CN(c1ccc(F)cc1)S(=O)(=O)c1ccc2c(c1)OCCO2)Nc1ccc2c(c1)OCO2`, the inhibition is -6.1% (inactive) and the cell count is 795.

On to `CCOC(=O)N1CCN(C(=O)CSc2nnc(-c3cccc(Cl)c3)o2)CC1`, for which the inhibition is 11.7% (inactive) and the cell count came to 543.

Turning to `O=c1oc2c3c4c(cc2s1)CCCN4CCC3`, the cell count was 441 and the inhibition is 7.4% (inactive).

With `CCOC(=O)N1CCN(C(=O)CSc2cc(C)nc3c(-c4ccccc4OC)c(C)nn23)CC1`, the cell count stood at 543 and the inhibition was -9.8% (inactive).

Consider `Cc1ccc(-c2noc(-c3ccccc3C(=O)NCC3CCCO3)n2)cc1` (stereo not drawn), for which the cell count was 763 and the inhibition is 2% (inactive).

For the compound `CCS(=O)(=O)N1CCCC(C(=O)NCc2cccc(OC)c2)C1` (stereo not drawn), the cell count was 722 and the inhibition was -5.5% (inactive).

`CC1=C(C(=O)OC2CCCCCC2)C(c2ccc(C)o2)C2=C(CCCC2=O)N1` (stereo not drawn): the inhibition was 3.9% (inactive) and the cell count stood at 420.

In the case of `CC(=O)N1CCN(C(=O)COc2ccc(Br)cc2)CC1`, the inhibition is -6.3% (inactive) and the cell count is 518.

Turning to `Cc1ccc(NC(=O)CSc2nnc(-c3ccccn3)n2C)cc1`, the inhibition was 14.4% (inactive) and the cell count was 644.

For `Nn1c(SCC(=O)NC2CCCCC2)nnc1C1CC1`, the cell count was determined as 433 and the inhibition was -28.7% (inactive).

Turning to `COc1ccc(-c2nc3n(n2)C(=O)CC(c2ccco2)S3)cc1` (stereo not drawn), the cell count is 666 and the inhibition was -10.3% (inactive).

For the compound `O=C(NC1CCCc2ccccc21)c1ccc(CNc2c(N3CCOCC3)c(=O)c2=O)cc1` (stereo not drawn), the inhibition is -3.4% (inactive) and the cell count worked out at 644.

For the compound `Nc1nc(-n2cnnc2)nn1-c1ccccc1`, the inhibition was 5.5% (inactive) and the cell count came out at 414.

For the compound `Cc1cccc(-n2ncc3c(NCc4cccnc4)ncnc32)c1`, the cell count is 670 and the inhibition was -21.7% (inactive).

Consider `CCCn1c(O)c(CN2CCCC(C)C2)c(C)c(C#N)c1=O` (stereo not drawn), for which the cell count is 673 and the inhibition is -16.4% (inactive).

Take `C=CCn1c(SCn2nnc3ccccc3c2=O)nnc1-c1ccc(Br)cc1`: the inhibition is -8.7% (inactive) and the cell count was determined as 447.

`Cc1cc(NS(=O)(=O)Cc2ccccc2)cc(C)c1OCC(=O)N1CCOCC1`: the inhibition is -3.3% (inactive) and the cell count amounted to 323.

For the compound `COC(=O)c1c(-n2cnnn2)sc(C)c1C`, the cell count came out at 504 and the inhibition is -4.7% (inactive).

On to `O=S(=O)(NC1CCCC1)c1ccccc1Cl`, for which the cell count turned out to be 739 and the inhibition was -7.3% (inactive).

In the case of `CCOC(=O)c1[nH]c2ccccc2c1NC(=O)C(CC)CC`, the cell count stood at 689 and the inhibition was -10.7% (inactive).

For the compound `Cc1cccn2c(=O)c(/C=C(\C#N)S(=O)(=O)c3ccccc3)c(N3CCN(C)CC3)nc12`, the inhibition was -9.2% (inactive) and the cell count stood at 468.

Consider `O=C(C1CCN(C2CC(=O)N(c3ccc(F)cc3)C2=O)CC1)N1CCOCC1` (stereo not drawn), for which the cell count is 326 and the inhibition was 6.1% (inactive).

Take `Cc1cc(C(=O)Nc2cccnc2)no1`: the cell count came to 543 and the inhibition is -10.1% (inactive).

For the compound `Cc1occc1C(=O)Nc1nnc(C2CCCCC2)s1`, the cell count worked out at 356 and the inhibition was 7.6% (inactive).

Consider `O=C(CSc1nc2ccccc2s1)Nn1cnnc1`, for which the cell count amounted to 461 and the inhibition is -6.2% (inactive).

Take `Cc1cccc(CCNC(=O)CCc2nc(-c3ccccc3F)no2)c1`: the cell count came out at 357 and the inhibition was 2.8% (inactive).

`CCOC(=O)N1CCC(NC(=O)Cn2ncc3c4ccccc4n(C)c3c2=O)CC1`: the inhibition was -1% (inactive) and the cell count is 557.

For the compound `CCCn1c(-c2ccc(F)cc2)cnc1SCC(=O)O`, the cell count was determined as 431 and the inhibition was 9.9% (inactive).

For `CC1CCN(C(=O)CSc2nnc(-c3ccc(S(=O)(=O)N4CCOCC4)cc3)n2C)CC1`, the cell count is 446 and the inhibition is 3.5% (inactive).

Regarding `Cc1cc(=O)n2nc(N3CCCC(C(=O)N4CCc5ccccc54)C3)sc2n1` (stereo not drawn), the inhibition is -7.5% (inactive) and the cell count was 487.

Regarding `CCOC(=O)c1ccc(NC(=O)CSc2n[nH]c(-c3ccncc3)n2)cc1`, the inhibition was -1.9% (inactive) and the cell count came to 590.

Regarding `CCOC(=O)N1CCC(c2cc(=O)n3[nH]cc(C(=O)OC)c3n2)CC1`, the inhibition is 6.8% (inactive) and the cell count was 534.

For the compound `COc1ccc(C(=O)CSc2nnc(C3CCCCC3)n2N)c(OC)c1`, the cell count worked out at 419 and the inhibition is -11.9% (inactive).

`Cc1ccc(C)c(NC(=O)c2ccc3c(c2)N(Cc2ccc(F)cc2)C(=O)CS3=O)c1` (stereo not drawn): the inhibition was 6.2% (inactive) and the cell count is 622.

For `CCc1[nH]c(=O)c(C#N)c2c1CCCC2`, the inhibition is -8.1% (inactive) and the cell count turned out to be 388.

Take `COc1cc(C2CC(=O)NC3=C2C(=O)CC(C)(C)C3)ccc1O` (stereo not drawn): the inhibition is -2.2% (inactive) and the cell count came out at 380.

A short description of the next test: reduction of polyQ htt aggregates in cells – imaging, exon1htt(103Q)mCFP cells, high-content imaging, primary screen (AID 483;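 active means visual image review flags a hit and inhibition of aggregation exceeds 20%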;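 further: compound exposure lasted 3 days before fixation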;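 on nuclei count: percent of the per-plate median nuclei count of sample wells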). The note with it: exon1htt(103Q)mCFP cell line, aggregate imaging, at 2 µM; inhibition of aggregation: stronger effect = higher value; nuclei count: measured here: cell count, toxicity.
Regarding `COc1ccc(N(CC(=O)Nc2cc(C)ccc2C)S(=O)(=O)c2c(C)nn(C)c2C)cc1`, the nuclei count was found to be 65.3% and the inhibition of aggregation is 30.5% (inactive).

Consider `Cc1nnc(NC(=O)CSc2cn(CCNC(=O)c3ccccc3)c3ccccc23)s1`, for which the nuclei count amounted to 70.8% and the inhibition of aggregation was 28.2% (inactive).

Regarding `CC1(C)CC(=O)C(C(=O)CCCCC(=O)C2C(=O)CC(C)(C)CC2=O)C(=O)C1`, the inhibition of aggregation was 18% (inactive) and the nuclei count amounted to 100%.

In the case of `O=C(CN(c1ccc(F)cc1)S(=O)(=O)c1ccc2c(c1)OCCO2)Nc1ccc2c(c1)OCO2`, the nuclei count worked out at 105% and the inhibition of aggregation is -28.9% (inactive).

On to `CCOC(=O)N1CCN(C(=O)CSc2nnc(-c3cccc(Cl)c3)o2)CC1`, for which the inhibition of aggregation is -117% (inactive) and the nuclei count is 10.5%.

In the case of `O=c1oc2c3c4c(cc2s1)CCCN4CCC3`, the inhibition of aggregation was -6.4% (inactive) and the nuclei count is 100%.

For `CCOC(=O)N1CCN(C(=O)CSc2cc(C)nc3c(-c4ccccc4OC)c(C)nn23)CC1`, the inhibition of aggregation is -34.4% (inactive) and the nuclei count was 122%.

Take `Cc1ccc(-c2noc(-c3ccccc3C(=O)NCC3CCCO3)n2)cc1` (stereo not drawn): the inhibition of aggregation was -9% (inactive) and the nuclei count is 110%.

With `CCS(=O)(=O)N1CCCC(C(=O)NCc2cccc(OC)c2)C1` (stereo not drawn), the nuclei count stood at 105% and the inhibition of aggregation is -59.8% (inactive).

As to `CC1=C(C(=O)OC2CCCCCC2)C(c2ccc(C)o2)C2=C(CCCC2=O)N1` (stereo not drawn), the inhibition of aggregation was -10% (inactive) and the nuclei count is 102%.

Regarding `CC(=O)N1CCN(C(=O)COc2ccc(Br)cc2)CC1`, the inhibition of aggregation was -1.5% (inactive) and the nuclei count was 93.7%.

With `Cc1ccc(NC(=O)CSc2nnc(-c3ccccn3)n2C)cc1`, the inhibition of aggregation is 6.7% (inactive) and the nuclei count amounted to 92.4%.

In the case of `Nn1c(SCC(=O)NC2CCCCC2)nnc1C1CC1`, the inhibition of aggregation is 7.4% (inactive) and the nuclei count is 95.6%.

Consider `O=C(NC1CCCc2ccccc21)c1ccc(CNc2c(N3CCOCC3)c(=O)c2=O)cc1` (stereo not drawn), for which the nuclei count came to 51.3% and the inhibition of aggregation is 36.3% (active).

With `Nc1nc(-n2cnnc2)nn1-c1ccccc1`, the inhibition of aggregation is -0.2% (inactive) and the nuclei count came out at 97%.

As for `Cc1cccc(-n2ncc3c(NCc4cccnc4)ncnc32)c1`, the inhibition of aggregation is 9.2% (inactive) and the nuclei count was 101%.

As to `CCCn1c(O)c(CN2CCCC(C)C2)c(C)c(C#N)c1=O` (stereo not drawn), the inhibition of aggregation was 2.6% (inactive) and the nuclei count came out at 91.2%.

On to `C=CCn1c(SCn2nnc3ccccc3c2=O)nnc1-c1ccc(Br)cc1`, for which the nuclei count came to 67.5% and the inhibition of aggregation is 6% (inactive).

Regarding `Cc1cc(NS(=O)(=O)Cc2ccccc2)cc(C)c1OCC(=O)N1CCOCC1`, the inhibition of aggregation is -14.1% (inactive) and the nuclei count was 86.8%.

With `O=S(=O)(NC1CCCC1)c1ccccc1Cl`, the nuclei count was 111% and the inhibition of aggregation is -2.5% (inactive).

Turning to `CCOC(=O)c1[nH]c2ccccc2c1NC(=O)C(CC)CC`, the inhibition of aggregation is -18.7% (inactive) and the nuclei count came out at 118%.

`O=C(C1CCN(C2CC(=O)N(c3ccc(F)cc3)C2=O)CC1)N1CCOCC1` (stereo not drawn): the inhibition of aggregation is 19.1% (inactive) and the nuclei count is 79.5%.

Take `Cc1cc(C(=O)Nc2cccnc2)no1`: the nuclei count was determined as 116% and the inhibition of aggregation was -9.5% (inactive).

Turning to `Cc1occc1C(=O)Nc1nnc(C2CCCCC2)s1`, the nuclei count is 108% and the inhibition of aggregation was -8.9% (inactive).

As to `Cc1cccc(CCNC(=O)CCc2nc(-c3ccccc3F)no2)c1`, the inhibition of aggregation is -1.1% (inactive) and the nuclei count worked out at 101%.

In the case of `CCOC(=O)N1CCC(NC(=O)Cn2ncc3c4ccccc4n(C)c3c2=O)CC1`, the inhibition of aggregation was -0.9% (inactive) and the nuclei count worked out at 98.6%.

In the case of `CCCn1c(-c2ccc(F)cc2)cnc1SCC(=O)O`, the nuclei count is 106% and the inhibition of aggregation is -4.3% (inactive).

For `CC1CCN(C(=O)CSc2nnc(-c3ccc(S(=O)(=O)N4CCOCC4)cc3)n2C)CC1`, the inhibition of aggregation is -5.5% (inactive) and the nuclei count amounted to 97.2%.

For `Cc1cc(=O)n2nc(N3CCCC(C(=O)N4CCc5ccccc54)C3)sc2n1` (stereo not drawn), the inhibition of aggregation was -1.6% (inactive) and the nuclei count turned out to be 97%.

Regarding `CCOC(=O)c1ccc(NC(=O)CSc2n[nH]c(-c3ccncc3)n2)cc1`, the inhibition of aggregation was 7.2% (inactive) and the nuclei count is 99.9%.

Regarding `CCOC(=O)N1CCC(c2cc(=O)n3[nH]cc(C(=O)OC)c3n2)CC1`, the nuclei count was 58.3% and the inhibition of aggregation was -16.8% (inactive).

Turning to `COc1ccc(C(=O)CSc2nnc(C3CCCCC3)n2N)c(OC)c1`, the nuclei count is 97.2% and the inhibition of aggregation was 24.4% (inactive).

With `Cc1ccc(C)c(NC(=O)c2ccc3c(c2)N(Cc2ccc(F)cc2)C(=O)CS3=O)c1` (stereo not drawn), the inhibition of aggregation was -0.7% (inactive) and the nuclei count came to 105%.

With `COc1cc(C2CC(=O)NC3=C2C(=O)CC(C)(C)C3)ccc1O` (stereo not drawn), the nuclei count was found to be 101% and the inhibition of aggregation was 6.5% (inactive).

Values taken from PubChem BioAssay.
